# Source: PubChem (National Center for Advancing Translational Sciences (NCATS))
# CHX counter – counter-screen hit for Shiga toxin inhibitors, cycloheximide; cell reporter, cycloheximide protein synthesis inhibition counterscreen; max response, %; 300,000 compounds, 12% hits; in the data active = max response mostly above about 13%, no sharp cut-off; inactive = mostly below about 14%; note: read at 38.3 µM for the half of the compounds with a filed dose; 0% is about no effect
# Shiga inhibitor – blocks Shiga toxin action in Vero cells; 290,000 compounds, 9.2% hits; Vero cells, Shiga toxin protein synthesis inhibition reporter; inhibition, % at 38.7 µM; AID 2315; in the data active = inhibition mostly above about 28%, no sharp cut-off; inactive = mostly below about 43%; note: 0% is about no effect
# NS1 inh – blocks influenza NS1 protein function. Potency, µM (highest dose often 46.1 µM), inactives show top-dose activity, positive = more growth. AID 2326. 270,000 compounds, 0.4% hits; note: potency is the fitted concentration of half-maximal effect; actives are rising curves; nearly all actives have a fitted effect of over 50% in size
#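 Recovery from NS1-induced slow growth read by OD600 in budding yeast switched to galactose assay medium (pH 6.0, -URA) at 1:100 dilution. Compound 23 nl per well; the matching strain lacking NS1 serves as control.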
# Pf growth 96h – inhibits malaria parasite growth, 96 h. Potency, µM (titrated, usually from 28.7 µM), inactives show top-dose activity change, negative = inhibition, hits mostly inhibitors. AID 504834. 320,000 compounds, 6.9% hits. P. falciparum luciferase reporter growth, 96 h; active = well fitted inhibition curve with a large enough effect; inconclusive = small, poorly fitted or top-dose-only effect, or another doubt; inactive = no such curve, though single readings can be large or run the other way; note: potency is the fitted concentration of half-maximal effect; % is set by controls: 0 for no effect and ±100 for the full control effect
#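 Plates of compound plus infected erythrocytes (2% hematocrit, 0.05% parasitemia final) incubate 96 hours, 37 C, 5% CO2. Detection reagent added; reduced luminescence from the parasites' luciferase reporter flags inhibition.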
# SARS PLP yeast – blocks SARS-CoV papain-like protease in a yeast assay | S. cerevisiae expressing SARS-CoV PLpro, growth rescue | Potency, µM (titrated, usually from 32.9 µM), without a hit: top-dose activity, positive = growth rescue, actives largely listed as activators | 330,000 compounds, 0.19% hits | AID 485353; note: potency is the fitted concentration of half-maximal effect; 0% is about no effect; nearly all actives have a fitted effect of over 55% in size
# Pf growth 48h – inhibits P. falciparum growth in the first generation, 48 h; AID 504832; Potency, µM (highest dose often 28.7 µM), for inactives: top-dose activity change, negative = inhibition, most hits filed as inhibitors; P. falciparum luciferase growth in erythrocytes, 48 h; 310,000 compounds, 5.9% hits; active = well fitted inhibition curve with a large enough effect; inconclusive = small, poorly fitted or top-dose-only effect, or another doubt; inactive = no such curve, though single readings can be large or run the other way; note: potency is the fitted concentration of half-maximal effect; % is set by controls: 0 for no effect and ±100 for the full control effect
#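 In quantitative HTS format, infected erythrocytes bearing luciferase-reporter parasites were treated for a single generation at 37 C. Luminescence after adding detection reagent served as the growth measure.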
# Numbers without * were called inactive; ? = inconclusive; / = no result shown; ! = not confirmed by another sample. Most compounds without a hit are left out; they make up all but 21% or so of the library. Unless noted, calls come from the whole dose curve.
SMILES,CHX counter,Shiga inhibitor,NS1 inh,Pf growth 96h,SARS PLP yeast,Pf growth 48h
CCC1(c2ccc(O)cc2)NC(=O)NC1=O (centres undefined),-6.7,-11.1,/,/,/,/
O=S(=O)(c1ccccc1)N1C2CCC1CC(O)(c1cccnc1)C2 (centres undefined),2.5,2.4,2.2%,2.33µM*,1.5%,3.9%
Cn1cnc([N+](=O)[O-])c1Sc1ncn[nH]1,-1.8,-4.1,9.8%,?,-0.5%,?
CCn1c2cc(C)sc2c2cnn(Cc3ccccc3F)c(=O)c21,16.4,-4.5,/,/,/,/
CC1CCCN(c2ccc(C(=O)Nc3cccnc3)cc2[N+](=O)[O-])C1 (centres undefined),19.6,48.1*,/,5.5%,-10.7%,-15.3%
COC(=O)c1ccccc1S(=O)(=O)N1CCC(C(=O)Nc2ccc(N3CCOCC3)cc2)CC1,/,/,/,/,-0.1%,/
CC(C)(C)c1ccc(C(=O)O)c(C(=O)c2ccc(C(=O)O)cc2)c1,1.3,7.1,-1.3%,-6.2%,-0.1%,?
CCOc1ccc2c(c1)c(N=NC(=N)N)c(O)n2C,-0.7,-11.3,-3.6%,50.8%,-2.2%,20.6%
COc1ccc(CNC(=O)c2ccc(Br)cc2)cc1,12.8*,62.9,-4.3%,45.5%,-1.4%,21.3%
Clc1cccc(OCCN2CCNCC2)c1,-4.0,-3.6,3.9%,50.6%,10.1%,?
Cc1ccnc(NS(=O)(=O)c2ccc(N=[N+]=[N-])cc2)n1,/,/,-8.7%,/,/,/
CCc1nnc(NC(=O)CCN2C(=O)/C(=C/c3cc(OC)c(OC)c(OC)c3)SC2=S)s1,13.2,3.4,0.7%,27.1%,-0.9%,-3.9%
CCN(C(=O)c1cn(C)c(=O)c2cc(OC)c(OC)cc12)c1cc(C)ccc1C,-3.0,-10.7,-0.7%,71.5%,0.1%,9.28µM*
CCN(CC)S(=O)(=O)c1ccc2c(c1)nc(CCC(=O)Nc1ccc3c(c1)OCO3)n2C,1.3,-1.8,7.5%,9.28µM*,0.4%,?
CCCc1nc2ccccc2c(C(=O)OCC(=O)Nc2ccc(S(=O)(=O)N3CCOCC3)cc2)c1CC,-2.5,-2.5,-1.6%,/,-2.4%,14.7µM*
CCOc1ccc(C(CC(=O)O)NC(=O)c2cccs2)cc1 (centres undefined),-3.6,7.3,35.7%,?,16.9%,-23.4%
NC(=O)C1=NOC(CNc2ncc(C(F)(F)F)cc2Cl)C1 (centres undefined),36.1*,86.9*,6.4%,66.5%,1.2%,/
CCOc1ccccc1/C=C/c1onc(C)c1S(=O)(=O)N1CCC(C(=O)N(CC)CC)CC1,8.4,-6.5,17.9%,11.6%,-0.1%,10.4µM*
Cc1ccc2nc(Cn3cc(C(F)(F)F)ccc3=O)cc(=O)n2c1,-3.2,4.7,/,-10.0%,-0.4%,2.9%
O=C(CCSc1nc2ccccc2o1)Nc1ccccc1,1.0,4.1,-67.4%,14.7%,1.0%,43.9%
CCc1ccc(C2C(C(=O)O)c3ccccc3C(=O)N2C)cc1 (centres undefined),-2.9,-15.7,1.6%,/,0.7%,10.6%
Cc1ccc(-n2nc3c(=O)n(CCCC(=O)NCc4ccccc4Cl)nc(C)c3c2C)cc1,6.0,-10.1,7.7%,2.62µM*,-2.1%,?
CCc1ccc(Nc2nnc(SCC(=O)NCCN3C(=O)CSC3=O)s2)cc1,40.5*,53.5*,-1.0%,?,-10.1%,23.5%
CCC(=O)NNc1ncnc2ccccc12,0.6,-9.5,4.8%,27.6%,12.9%,23.1%
Cc1c(C(=O)OCC(=O)NCc2ccc3c(c2)OCO3)cccc1[N+](=O)[O-],3.0,-3.1,25.9%,0.0%,8.7%,-2.6%
SMILES,CHX counter,Shiga inhibitor,NS1 inh,Pf growth 96h,SARS PLP yeast,Pf growth 48h
Cc1ccc(-n2nc3c(=O)n(CCCC(=O)NCc4cccc(Cl)c4)nc(C)c3c2C)cc1,18.6,-11.1,-0.7%,?,-1.9%,9.28µM*
Cc1ccccc1OCC(=O)Nc1ccccc1C(=O)N1CCCCC1,15.8,-3.8,-3.7%,10.4µM*,8.3%,6.5%
COc1ccc(N/C(=C(/C(Cl)=C(Cl)Cl)[N+](=O)[O-])n2nnc3ccccc32)cc1OC,3.7,1.8,11.2%,14.7µM*,15.4%,/
COCCCNC(=O)Cn1nnc(-c2ccc(NC(=O)c3ccccc3F)cc2)n1,26.0*,47.9*,1.9%,-17.6%,11.5%,77.9%
COc1ccc(N2C(=O)CSC23CCCCC3)cc1,-1.7,2.2,-5.4%,/,-2.1%,-12.2%
Cc1cc(SCc2ccc(Cl)cc2)nc(=O)[nH]1,15.8*,8.0,6.9%,?,21.4%,19.8%
O=C(COc1ccc(Cl)cc1Br)NC(=O)NC1CCCC1,/,/,/,59.2%,-2.9%,51.2%
O=C(/C=C/Nc1ccc(F)c(F)c1)c1ccc(Br)cc1,56.6*,92.7*,-10.6%,43.4%,8.9%,288.9%
O=C1CC(N(CCc2ccccc2)C(=S)Nc2ccccc2)C(=O)N1c1ccc(F)cc1 (centres undefined),-2.1,26.3,7.0%,?,-2.2%,?
O=C(O)c1ccc(/C=C(\c2nc3ccccc3[nH]2)c2nc3ccccc3s2)cc1,29.7*,39.8*,2.6%,7.9%,0.2%,5.6%
CC(C)Oc1ccc(OCCSc2nc3ccccc3n2CC(=O)O)cc1,-2.4,/,1.1%,-10.2%,2.9%,-23.4%
O=C(COc1ccccc1)Nc1cc(S(=O)(=O)N2CCOCC2)ccc1N1CCCC1,/,/,/,?,3.3%,?
Cc1cc(C)c2nc(NC(=O)c3ccco3)sc2c1,31.0*,51.4*,-3.7%,287.7%,0.2%,296.9%
Cc1cc(C)nc(NC(=O)CSc2nn(-c3ccccc3)c(=S)s2)n1,-1.3,-1.5,1.0%,61.8%,0.9%,57.4%
Cc1c(Cl)cccc1NC(=O)CN1CCN(CCN=CC2=C(O)CC(c3ccccc3)CC2=O)CC1 (centres undefined),16.1,-19.6,/,?,-5.5%,0.0%
O=S(=O)(NCC1CCCO1)c1ccc(S(=O)(=O)N(Cc2ccc(F)cc2)Cc2ccco2)cc1 (centres undefined),4.7,12.0,-4.9%,5.5%,19.9%,?
CCn1nc(C(=O)Nc2ccc(S(=O)(=O)Nc3ncccn3)cc2)c2ccccc2c1=O,7.7,-4.3,/,2.9%,-2.7%,-2.8%
CCCc1cc(=O)oc2cc(C)cc(OC(C)C(=O)NCc3ccncc3)c12 (centres undefined),-3.8,10.5,-10.7%,2.94µM*,3.3%,3.29µM*
O=C(CCN1CCN(c2ccccc2)CC1)N/N=C/c1ccccc1O,11.0,51.3,/,-12.0%,?,?
O=C(Nc1ccccc1)C1=C[C@@H](c2coc3ccccc3c2=O)C[C@@H](OCc2ccc(CO)cc2)O1,0.6,-16.3,3.8%,?,-2.2%,?
O=C(Nc1ccc2c(c1)CN(Cc1ccccc1O)CC2)C1CCCO1 (centres undefined),-3.0,-1.3,-17.2%,3.29µM*,-0.6%,?
Cc1ccc(N2C(=O)c3ccccc3C2Nc2ccccc2)nc1 (centres undefined),9.8,30.1,-8.7%,10.4µM*,-6.7%,/
S=C(NCc1ccco1)Nc1ccc(Cl)c(Cl)c1,31.1*,60.0,-198.4%,51.0%,-38.8%,20.8%
